Laboratory results reported in PubChem BioAssay AID1159580 (chemical genetic matrix, 2015).
The whole screen tested about 5,500 compounds, of which about 2,000 (36%) were called active. Roughly 18% stayed inconclusive and do not appear here. No stated cut-off is given here; in the data, active means normalized growth mostly below about 0.91 (no sharp cut-off); inconclusive means no clear call, values can overlap the other calls; inactive means mostly above about 0.92. This is one part of the list.

Experiment: chemical genetic growth profiling, strain panel (AID 1159580);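 further: tested at 20 µM; growth read once vehicle control cultures reached saturation at 30 °C; 1 = growth at the plate median or of vehicle wells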
Conditions: S. cerevisiae deletion strains, growth OD

Measured: normalized growth

Cc1ncc(CSSCc2cnc(C)c(O)c2CO)c(CO)c1O
inactive: locus YHR030C, strain SLT2, stronger effect = lower value 1.01 | locus YHR079C, strain IRE1, stronger effect = lower value 1.01 | locus YJL095W, strain BCK1, stronger effect = lower value 0.995 | locus YJR066W, strain TOR1, stronger effect = lower value 0.945 | locus YLR113W, strain HOG1, stronger effect = lower value 0.983 | locus YNL183C, strain NPR1, stronger effect = lower value 0.948 | locus YOR231W, strain MKK1, stronger effect = lower value 1.01 | locus YPL256C, strain CLN2, stronger effect = lower value 1.01
